Screens: PubChem, several laboratories
In the library only some 2.8% were active in any assay of this set; here they are far more common.
HIF-2a block: HIF-2a inhibition. 786-0 RCC cells HIF-2a reporter, luciferase luminescence, overnight. inhibition, % at 18.8 µM. hit rate 0.72% among 360,000;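 active = inhibition of the luminescence signal of 40% or more relative to plate controls, in a single-dose primary screen at 18.75 µM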
Peg3 prom inh: Peg3 promoter activity inhibition; inhibition, % at 20 µM; AID 588405; HeLa PEG-Prom luciferase reporter, luminescence, overnight; hit rate 1.7% among 360,000;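 active = inhibition of at least 50% at 20 µM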
Shn3 3UTR inh: reduces Shn3 3'UTR luciferase signal in osteoblasts; Clone20 osteoblast Shn3 3'UTR firefly luciferase, 24 h; inhibition, % at 12.5 µM; hit rate 0.52% among 360,000; AID 588674;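 active = mean inhibition of at least 75% with every replicate also reaching 75%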;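 also: 0% = median of neutral control wells and 100% = pilot-screen positive control compound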
CF NFkB block: inhibitors of cystic fibrosis induced NF-kB; inhibition, % at 5 µM; KKLEB NF-kB-GFP reporter, PAF-induced, GFP fluorescence overnight; hit rate 0.86% among 360,000;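 active = at least 50% inhibition at 5 µM, scaled per plate between neutral and stimulator controls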;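 also: PAF is a Pseudomonas aeruginosa culture filtrate used as stimulus; plate controls were PAF-stimulated DMSO wells for no effect and unstimulated DMSO wells for full effect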
MITF TRPM1 inh: reduces MITF-dependent TRPM1 promoter luciferase signal; SK-MEL-5 TRPM1 promoter luciferase, 24 h; inhibition, % at 12.5 µM; hit rate 0.83% among 330,000;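 active = mean inhibition across replicates of 60% or more, whatever share of single replicates reaches that level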
KKLEB cytotox: CF airway cell cytotoxicity counter-screen; KKLEB CF airway cells viability, ATPlite luminescence, overnight; hits give low values; cells stimulated with P. aeruginosa culture filtrate; activity change (cytotoxicity), % at 5 µM; hit rate 0.36% among 360,000; AID 602141;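 active = corrected activity change at or below -50% at 5 µM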
* hit, by the source's call; . = no result given; ! = a repeat was not active.

SMILES	HIF-2a block	Peg3 prom inh	Shn3 3UTR inh	CF NFkB block	MITF TRPM1 inh	KKLEB cytotox
Cc1ccc(N=C2S/C(=C\c3cn(CC(=O)O)c4ccccc34)C(=O)N2C)cc1	22	9	1	-15	3	-2
Cc1ccc(NC(=O)C2CCN(S(=O)(=O)c3ccc4c(c3)NC(=O)C(C)S4)CC2)cc1Cl (stereo not drawn)	10	22	89*	46	19	-8
OCCN1CCN(CC/C=C2/c3ccccc3Sc3ccc(Cl)cc32)CC1	-17	87*	-13	18	0	-3
COc1ccc(/C=N/NC(=O)CC(=O)NCc2cccnc2)cc1[N+](=O)[O-]	0	14	7	-22	2	0
O=C(/C=C/c1ccccc1F)c1cccc([N+](=O)[O-])c1	-1	45	-1	-8	30	1
Cc1cc(C)c(/C=N/NC(=O)c2nnn(-c3nonc3N)c2CN2CCC(C)CC2)c(C)c1	0	31	3	8	2	7
CCOc1cc(CNCCN2CCOCC2)ccc1OCc1ccccc1Cl	2	7	-35	-4	-16	-5
Clc1ccc(-n2nnnc2Sc2ncnc3sccc23)cc1	93*	108*	56	83*	66*	-10
Cc1cc(C)nc(SC2=CS(=O)(=O)c3ccccc32)n1	-4	34	32	30	7	-4
Cc1cccc(C(=O)Nc2cc(S(=O)(=O)N3CCOCC3)ccc2N2CCCCC2)c1	4	12	21	15	.	-2
COc1cccc(C(C(=O)NCC2CCCO2)N(C(=O)Cn2nnc3ccccc32)c2ccc(NC(C)=O)cc2)c1 (stereo not drawn)	10	-1	13	-2	-6	7
COc1cccc(CNc2nc(NCC3CC3)nc3ccsc23)c1OC	22	11	82*	-1	.	-5
CCOC(=O)c1c2c3c(cccc3n(C)c1=O)C(=O)c1ccccc1-2	-2	36	1	-38	-12	-13
CCCn1c(SCC(=O)Nc2ccc(S(=O)(=O)N3CCOCC3)cc2)n[nH]c1=O	11	-10	-6	12	.	-6
C=Cc1cnc([N+](=O)[O-])n1C	-10	-2	-24	-1	.	-2
CCCC(O)(c1ccc(Cl)cc1)C(CN1CCOCC1)c1ccccc1 (stereo not drawn)	2	57*	-4	-1	3	2
CSc1ccc(/C=C(/NC(=O)c2ccco2)C(=O)N2CCCCC2)cc1	9	16	-7	-10	1	5
O=C(O)c1cccc(NC(=S)N/N=C/c2ccccn2)c1	36	-62	24	11	63*	7
COc1ccc(C)cc1S(=O)(=O)N(C)CC(=O)N1CCCCCC1	7	75*	5	-7	-4	6
COC1=CC(=O)C(OC)=C(OC)C1=O	14	63*	70	58*	1	14
CCOc1cc(CNCCCN2CCOCC2)cc(Br)c1OCc1ccccc1Cl	13	111*	86*	35	37	-55*
CC(C)CC(NC(=O)c1ccc(Cl)cc1)C(=O)OCC(=O)c1ccc2c(c1)NC(=O)CO2 (stereo not drawn)	26	84*	87*	2	56	-6
Cc1ncc(CO)c(/C=N/NC(=O)c2cc3c(s2)CCCC3)c1O	-2	37	91*	17	44	-5
COc1ccc(C(=O)N=c2nc3ccccn3s2)cc1	46*	-39	44	-9	54	-48
CC(C)(C)c1nnc(N/N=C/c2ccccc2O)n(N)c1=O	-107	38	90*	-5	43	-10
SMILES	HIF-2a block	Peg3 prom inh	Shn3 3UTR inh	CF NFkB block	MITF TRPM1 inh	KKLEB cytotox
COc1ccc(CNc2nc3c(c(=O)n(Cc4ccc(Br)cc4)c(=O)n3C)n2C)cc1	26	48	34	25	24	-14
CCOC(=O)c1ccc(NC(=O)Cn2nc(C)c3ccccc3c2=O)cc1	9	-9	2	-4	16	19
C=CCn1c(=O)c2ccccc2n2c(SCC(=O)/C(C#N)=C(\C)N)nnc12	12	3	93*!	2	-5	-5
Cc1cc(C)nc(NC(=O)CCCC(=O)O)c1	3	15	-29	-9	1	0
CCN(CC)CCN1C(=O)c2cccc3cc(N)cc(c23)C1=O	25	51*	-28	-72	8	-8
Cc1cc(NCCCn2ccnc2)n2ncc(-c3ccc(Cl)cc3)c2n1	-162	-55	4	55*	-5	-55*
Cc1c(P(=S)(c2ccccc2)c2ccccc2)[n+]2ccccc2n1C/C=C/c1ccccc1	-33	83*	-20	46	.	-5
Cc1nc2ccc3nc(NC(=O)c4ccc5c(c4)OCCO5)sc3c2s1	-82	-27	-12	-1	-18	2
CCc1nc2ccc(C(=O)NCc3ccc4c(c3)OCO4)cn2c1N(C)C(=O)Cc1ccccc1	18	5	3	-6	.	4
Cc1ccc(C(=O)/C=C/c2ccccc2[N+](=O)[O-])cc1	-198	28	-52	-27	-40	-6
O=C(/C=C/c1ccc(Cl)cc1)c1ccc([N+](=O)[O-])o1	49*	107*	97*	96*	98*	-48
COCCNc1nc2c(c(=O)n(C)c(=O)n2C)n1Cc1cccc(C(F)(F)F)c1	5	22	90*	0	1	-4
O=C(NCCN1CCOCC1)c1ccc2c(c1)N(Cc1cccc(F)c1)C(=O)c1ccccc1S2	26	18	19	19	2	-3
O=C(CCCCCCCC(=O)N1CCCC1)N1CCCC1	1	0	-6	-2	-4	-4
CC(C)[C@H](NC(N)=O)C(=O)Nc1cccc(S(=O)(=O)N2CCOCC2)c1	8	6	5	0	3	-11
CC1=N/C(=C\c2ccc([N+](=O)[O-])cc2)C(=O)N1c1ccc(F)cc1F	-18	-10	-8	-13	-3	0
O=C(Nc1cccc(NC(=O)c2cccnc2)c1)c1ccccc1	-8	-1	12	7	-3	-2
CC[N+](C)(CC)CCOC(=O)C(O)(c1ccccc1)C1CCCCC1 (stereo not drawn)	29	-10	24	54*	-13	6
Cc1ccc(-n2c(SCC(=O)N/N=C/c3c(C)nn(-c4ccccc4)c3C)nc3ccccc3c2=O)cc1	1	39	9	24	-11	-4
O=S(=O)(Nc1ccon1)c1ccc(F)c(F)c1	14	4	-6	1	-4	10
O=C(NCCS(=O)(=O)NCc1ccc2c(c1)OCO2)c1ccccc1	1	1	-3	18	-1	-13
Cc1ccc(NC(=O)c2ccc([N+](=O)[O-])s2)cc1S(=O)(=O)N1CCOCC1	29	11	5	37	92*	-16
